Measurements taken from the OligoGym collection.

Target: SLC20A1
Test: pooled miR-30 sensor sort-seq; sequence = guide strand
Settings: shRNA

Going from TTGACTGAACTGGACAAGGTTC to TTCTCGTTCAATTTTTCTCTTC, the sensor-assay potency score (higher = more potent) rises from -0.668 to -0.376.

Going from TTCACGGTGCTATCTATGCTGG to TAGCTCTTTGTACAGGCCGGAA, the sensor-assay potency score (higher = more potent) falls from -1.16 to -1.38.

Compared with TAGAGTAGAAGCCATATTGGTG, TTCAATATCACCAACAGACAAC is lower in sensor-assay potency score (higher = more potent): -0.743 for the first, -1 for the second.

Going from TAGCACAAGTAACACTTCCCTC to TTTTCTGTCACCTAGACCCATC, the sensor-assay potency score (higher = more potent) falls from -0.562 to -0.857.

Target: SLC22A17
Test: as above
Settings: shRNA

First: ATTATAGTCCCAATCCTTGAGG
Second: TTCACTATCAGCCACCGTGCGG
The sensor-assay potency score (higher = more potent) of the first is lower: -1.04 for the first, -0.928 for the second.

Going from TATTGAAACAGAATGATAGAGC to AAGGTCAGCAGCACAATCCCGC, the sensor-assay potency score (higher = more potent) falls from -0.514 to -0.694.

Going from TGAAACAGAATGATAGAGCAAG to TCCGGCAGCAGCATAATGCTGA, the sensor-assay potency score (higher = more potent) falls from -0.0667 to -0.933.

Compared with TAACCCAGGAACAGGTAGCCGG, TCTGTCTGCGGGGTAACCCAGG is lower in sensor-assay potency score (higher = more potent): -1.09 for the first, -1.27 for the second.

Compared with TAGACACCCAGGTCAACACCGG, TGCTCCAGGATCACCTGCCAGC is lower in sensor-assay potency score (higher = more potent): -0.269 for the first, -1.29 for the second.

Work on TCACTATCAGCCACCGTGCGGA yielded a sensor-assay potency score (higher = more potent) of -0.275.

Target: SLC22A1
Test: as above
Settings: shRNA

Going from TTCTGCAGAGGATAACTCCATC to ATGATTATGATGTTTAACCAGT, the sensor-assay potency score (higher = more potent) falls from -0.998 to -1.09.

First: TGATAGAGCACAGAGTCCGTGA
Second: TATCTTTATTGCTTCAGTGTTT
The sensor-assay potency score (higher = more potent) of the first is higher: -0.157 for the first, -0.476 for the second.

Compared with TTTATTGCTTCAGTGTTTCTTT, TTTCGGTGACATCCTCTTCGAG is lower in sensor-assay potency score (higher = more potent): 0.132 for the first, -1.03 for the second.

First: TATAGTTCAGCTCCTCCGCAGG
Second: TTCGGTGACATCCTCTTCGAGG
The sensor-assay potency score (higher = more potent) of the first is lower: -0.994 for the first, 0.00261 for the second.

First: TACATGATCGCCACCGTTCTTC
Second: TGGTACATGATCGCCACCGTTC
The sensor-assay potency score (higher = more potent) of the first is higher: -0.241 for the first, -1.08 for the second.

First: TTTTGTGATAACAGCCACCGAG
Second: TTTGTGATAACAGCCACCGAGG
The sensor-assay potency score (higher = more potent) of the first is higher: -0.543 for the first, -0.671 for the second.

Target: SLC22A7
Test: as above
Settings: shRNA

Going from TAATAGGAGAAGTTCACTCCGA to TTTATTTACAGAATCCTCCCCA, the sensor-assay potency score (higher = more potent) rises from 0.0839 to 0.685.

Going from TGAAGCTGTCCTCACACACTGG to TAGGGTACAACTCTGAAGTGAA, the sensor-assay potency score (higher = more potent) rises from -0.999 to 0.4.

Going from TTATTTACAGAATCCTCCCCAA to TACAACTCTGAAGTGAACAGGT, the sensor-assay potency score (higher = more potent) rises from -0.0957 to 0.517.

First: ATGGCAAACATTACATAGCTGA
Second: TTCTGAGTGGTCGTACTCCCAG
The sensor-assay potency score (higher = more potent) of the first is higher: -0.95 for the first, -1.56 for the second.

TTACATAGCTGACGGAGGCTGC showed a sensor-assay potency score (higher = more potent) of -0.245.
